# Data taken from PubChem BioAssay (Tox21).
# Unmarked numbers belong to inactive results. Inconclusive results are not listed. A call without a number means that no potency is given here. Active and inactive are the calls of the source. Calls follow the shape of the dose curve; as a rule, active = well fitted curve in the direction sought with a large enough effect in the repeat runs; inconclusive = weak or mixed curves; inactive = no such curve, though single readings can be large; an effect the other way counts as inactive or inconclusive.
# Assays:
# [1] = A CellTox Green Cytotoxicity Assay to monitor cytotoxicity in HepG2 cells - 16 hour (AID 1224876); also: nearly all actives have a fitted effect of over 45% in size
# Method in brief: (§1)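 Nonlytic assay: viable cells exclude the dye, so fluorescence scales with cell death. HepG2 at 600 cells/well, compounds added after 5 h, signal read across 40 h.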
# [2] = qHTS RealTime-Glo MT Cell Viability Assay in HepG2 cells - 32 hour (AID 1224877); also: nearly all actives have a fitted effect of over 55% in size
# Method in brief: (§2)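 Cells + NanoLuc/prosubstrate dispensed (600 cells/well) → 5 h at 37 C/5% CO2 → compounds in DMSO transferred → 40 h incubation at 37 C, luminescence read at 0, 8, 16, 24, 32, 40 h.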
# [3] = A CellTox Green Cytotoxicity Assay to monitor cytotoxicity in HepG2 cells - 24 hour (AID 1224878); also: nearly all actives have a fitted effect of over 45% in size
# Method in brief: as §1
# [4] = qHTS RealTime-Glo MT Cell Viability Assay in HEK293 cells - 0 hour (AID 1224880); also: top concentration of the series differs between compounds; nearly all actives have a fitted effect of over 45% in size
# Method in brief: (§3)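 Tox21 screen in HEK293 using RealTime-Glo MT chemistry, with cells and reagent co-dispensed. Luminescence proportional to viable cell number was captured at intervals during 40 h compound exposure at 37 C.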
# [5] = A CellTox Green Cytotoxicity Assay to monitor cytotoxicity in HEK293 cells - 32 hour (AID 1224881); also: nearly all actives have a fitted effect of over 40% in size
# Method in brief: (§4)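 Seeding of HEK293 cells together with cytotoxicity dye preceded a 5 h incubation at 37 C/5% CO2. Test compounds in DMSO were then added and fluorescence monitored across 40 h.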
# [6] = A CellTox Green Cytotoxicity Assay to monitor cytotoxicity in HepG2 cells - 0 hour (AID 1224882); also: nearly all actives have a fitted effect of over 35% in size
# Method in brief: as §1
# [7] = A CellTox Green Cytotoxicity Assay to monitor cytotoxicity in HepG2 cells - 32 hour (AID 1224883); also: nearly all actives have a fitted effect of over 50% in size
# Method in brief: as §1
# [8] = A CellTox Green Cytotoxicity Assay to monitor cytotoxicity in HEK293 cells - 8 hour (AID 1224884); also: nearly all actives have a fitted effect of over 35% in size
# Method in brief: as §4
# [9] = qHTS RealTime-Glo MT Cell Viability Assay in HepG2 cells - 16 hour (AID 1224885); also: nearly all actives have a fitted effect of over 50% in size
# Method in brief: as §2
# [10] = qHTS RealTime-Glo MT Cell Viability Assay in HEK293 cells - 24 hour (AID 1224886); also: nearly all actives have a fitted effect of over 50% in size; also: potency is read from the fitted curve at half-maximal effect; as to activity change, negative = cytotoxicity: top concentration of the series differs between compounds
# Method in brief: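 Tox21 10K qHTS, HEK293, 600 cells/well, RealTime-Glo reagent co-dispensed with cells; 5 h preincubation, compound by pintool, 37 C, luminescence at 0–40 h.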
# [11] = A CellTox Green Cytotoxicity Assay to monitor cytotoxicity in HepG2 cells - 8 hour (AID 1224890); also: nearly all actives have a fitted effect of over 45% in size
# Method in brief: as §1
# [12] = qHTS assay to identify small molecule antagonists of the estrogen receptor alpha (ER-alpha) signaling pathway using the BG1 cell line in the presence of 0.1 nM 17-beta-estradiol - cell viability counter screen (AID 1259241); also: nearly all actives have a fitted effect of over 40% in size
# Method in brief: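 Live-cell protease activity (CellTiter-Fluor fluorescence, 30 min) was read in the same wells after VM7Luc4E2 cells had been exposed to compounds with 0.1 nM 17beta-estradiol for 22 hr at 37C.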
# [13] = qHTS assay to identify small molecule antagonists of the androgen receptor (AR) signaling pathway using the MDA cell line in the presence of 0.5 nM R1881 - cell viability counter screen (AID 1259242); also: nearly all actives have a fitted effect of over 45% in size
# Method in brief: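 R1881 at 0.5 nM final stimulated MDA-kb2 cells during 16 hr compound treatment at 37C. Cytotoxicity read: CellTiter-Fluor fluorescence after 30 min.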
# [14] = target: Androgen receptor (Homo sapiens) (UniProt P10275); test: qHTS assay to identify small molecule antagonists of the androgen receptor (AR) signaling pathway using the MDA cell line in the presence of 0.5 nM R1881 (AID 1259243); also: nearly all actives have a fitted effect of over 50% in size
# Androgen receptor (Homo sapiens), sequence (P10275 whole entry, looked up): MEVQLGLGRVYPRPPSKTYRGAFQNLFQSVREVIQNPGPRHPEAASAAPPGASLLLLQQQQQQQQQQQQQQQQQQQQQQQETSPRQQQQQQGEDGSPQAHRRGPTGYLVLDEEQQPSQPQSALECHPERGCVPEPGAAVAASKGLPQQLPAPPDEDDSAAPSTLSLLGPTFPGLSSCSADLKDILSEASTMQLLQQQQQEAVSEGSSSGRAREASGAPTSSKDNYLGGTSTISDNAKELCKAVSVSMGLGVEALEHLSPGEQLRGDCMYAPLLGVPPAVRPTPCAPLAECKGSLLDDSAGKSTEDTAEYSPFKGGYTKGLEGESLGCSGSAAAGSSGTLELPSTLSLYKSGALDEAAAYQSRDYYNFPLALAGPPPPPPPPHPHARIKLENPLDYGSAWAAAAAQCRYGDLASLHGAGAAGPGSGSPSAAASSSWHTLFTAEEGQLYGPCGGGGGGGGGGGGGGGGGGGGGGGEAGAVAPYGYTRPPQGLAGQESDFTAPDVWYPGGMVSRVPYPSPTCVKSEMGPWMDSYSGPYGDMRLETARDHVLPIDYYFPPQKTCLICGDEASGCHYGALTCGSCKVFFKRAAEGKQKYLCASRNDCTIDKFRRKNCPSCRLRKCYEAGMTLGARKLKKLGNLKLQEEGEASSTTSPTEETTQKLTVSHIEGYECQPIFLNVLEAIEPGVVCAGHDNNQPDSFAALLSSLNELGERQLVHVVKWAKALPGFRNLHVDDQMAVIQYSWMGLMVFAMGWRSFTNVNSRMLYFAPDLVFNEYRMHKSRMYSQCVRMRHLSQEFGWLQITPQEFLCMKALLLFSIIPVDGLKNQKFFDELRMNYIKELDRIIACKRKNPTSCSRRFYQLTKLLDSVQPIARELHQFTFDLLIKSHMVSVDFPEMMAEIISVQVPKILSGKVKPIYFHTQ
# Method in brief: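 We exposed MDA-kb2 cells to compounds under 0.5 nM R1881 stimulation for 16 hr at 37C and quantified MMTV-driven luciferase by luminescence.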
# [15] = A CellTox Green Cytotoxicity Assay to monitor cytotoxicity in HepG2 cells - 40 hour (AID 1224879); also: nearly all actives have a fitted effect of over 40% in size
# Method in brief: as §1
# [16] = qHTS RealTime-Glo MT Cell Viability Assay in HEK293 cells - 8 hour (AID 1224887); also: nearly all actives have a fitted effect of over 50% in size; also: potency is read from the fitted curve at half-maximal effect; as to activity change, negative = cytotoxicity: top concentration of the series differs between compounds
# Method in brief: as §3
# [17] = qHTS RealTime-Glo MT Cell Viability Assay in HepG2 cells - 0 hour (AID 1224889); also: nearly all actives have a fitted effect of over 50% in size
# Method in brief: as §2
# [18] = target: Estrogen receptor (Homo sapiens) (UniProt P03372); test: qHTS assay to identify small molecule antagonists of the estrogen receptor alpha (ER-alpha) signaling pathway using the BG1 cell line in the presence of 0.1 nM 17-beta-estradiol (AID 1259244); also: nearly all actives have a fitted effect of over 50% in size
# Estrogen receptor (Homo sapiens), sequence (P03372 whole entry, looked up): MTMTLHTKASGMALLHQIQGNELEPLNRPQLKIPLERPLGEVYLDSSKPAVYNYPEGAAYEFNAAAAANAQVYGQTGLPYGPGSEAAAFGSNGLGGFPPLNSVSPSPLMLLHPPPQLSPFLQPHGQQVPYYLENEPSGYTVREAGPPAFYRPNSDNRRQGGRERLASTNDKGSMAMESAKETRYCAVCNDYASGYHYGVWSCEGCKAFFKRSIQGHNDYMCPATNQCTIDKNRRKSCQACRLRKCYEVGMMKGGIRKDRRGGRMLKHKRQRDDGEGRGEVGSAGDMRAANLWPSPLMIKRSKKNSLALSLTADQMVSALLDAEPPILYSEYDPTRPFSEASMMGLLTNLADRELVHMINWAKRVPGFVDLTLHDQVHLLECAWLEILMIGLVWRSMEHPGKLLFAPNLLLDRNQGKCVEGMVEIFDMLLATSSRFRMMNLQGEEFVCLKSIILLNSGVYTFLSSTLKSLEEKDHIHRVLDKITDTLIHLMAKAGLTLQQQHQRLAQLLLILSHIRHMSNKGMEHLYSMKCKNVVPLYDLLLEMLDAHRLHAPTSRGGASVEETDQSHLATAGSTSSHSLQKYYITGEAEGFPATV
# Method in brief: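 VM7Luc4E2; 4xERE-luciferase; 0.1 nM E2 final; 22 h co-incubation, 37C; ONE-Glo luminescence after 30 min at room temperature.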
# [19] = A CellTox Green Cytotoxicity Assay to monitor cytotoxicity in HEK293 cells - 16 hour (AID 1224888); also: nearly all actives have a fitted effect of over 35% in size
# Method in brief: as §4
# [20] = A CellTox Green Cytotoxicity Assay to monitor cytotoxicity in HEK293 cells - 24 hour (AID 1224875)
# Method in brief: as §4
smiles,measurement,setting,value
CCN(CCC#N)c1ccc(N=Nc2ccc([N+](=O)[O-])cc2)cc1,Potency,[1],inactive
same,Potency,[2],inactive
same,Potency,[3],inactive
same,Potency,[4],inactive
same,Potency,[5],inactive
same,Potency,[6],inactive
same,Potency,[7],inactive
same,Potency,[8],inactive
same,Potency,[9],inactive
same,Potency,[10],inactive
same,Potency,[11],inactive
same,Potency,[12],inactive
same,Potency,[13],inactive
same,Potency,[14],inactive
Cn1ccnc1,Potency,[1],inactive
same,Potency,[2],inactive
same,Potency,[3],inactive
same,Potency,[15],inactive
same,Potency,[4],inactive
same,Potency,[5],inactive
same,Potency,[6],inactive
same,Potency,[7],inactive
same,Potency,[8],inactive
same,Potency,[9],inactive
same,Potency,[10],inactive
same,Potency,[16],inactive
same,Potency,[17],inactive
same,Potency,[11],inactive
same,Potency,[12],inactive
same,Potency,[13],inactive
same,Potency,[18],inactive
C=C1CC[C@H]2O[C@]2(C)CC[C@@H]2[C@@H]1CC2(C)C,Potency,[1],inactive
same,Potency,[2],inactive
same,Potency,[3],inactive
same,Potency,[15],inactive
same,Potency,[4],inactive
same,Potency,[5],inactive
same,Potency,[6],inactive
same,Potency,[7],inactive
same,Potency,[8],inactive
same,Potency,[9],inactive
same,Potency,[16],49 µM (active)
same,Potency,[19],inactive
same,Potency,[17],inactive
same,Potency,[11],inactive
same,Potency,[12],inactive
same,Potency,[13],inactive
same,Potency,[14],inactive
same,Potency,[18],inactive
CCCCCCCCCCCC(=O)Cl,Potency,[1],inactive
same,Potency,[2],inactive
same,Potency,[3],inactive
same,Potency,[15],inactive
same,Potency,[4],inactive
same,Potency,[5],inactive
same,Potency,[6],inactive
same,Potency,[7],inactive
same,Potency,[9],inactive
same,Potency,[10],inactive
same,Potency,[16],inactive
same,Potency,[17],inactive
same,Potency,[11],inactive
same,Potency,[12],inactive
same,Potency,[13],inactive
same,Potency,[18],inactive
CCCCCCCCCCCCS(=O)(=O)Cl,cytotoxicity increase,[1],-10.9% [at 15.8 µM]
same,"activity change, negative = cytotoxic",[2],9.6% [at 15.8 µM]
same,cytotoxicity,[3],-12.5% [at 15.8 µM]
same,cytotoxicity increase,[15],-19.9% [at 15.8 µM]
same,"activity change, negative = cytotoxicity",[4],-1.06% [at 15.8 µM]
same,cytotoxicity increase,[5],-1.06% [at 15.8 µM]
same,cytotoxicity,[6],-7.13% [at 15.8 µM]
same,cytotoxicity increase,[7],-17.3% [at 15.8 µM]
same,cytotoxicity increase,[8],-0.511% [at 15.8 µM]
same,"activity change, negative = cytotoxic",[9],1.02% [at 15.8 µM]
same,"activity change, negative = cytotoxicity",[10],12.2% [at 15.8 µM]
same,"activity change, negative = cytotoxicity",[16],8.12% [at 15.8 µM]
same,activity change,[19],"2.57% [at 15.8 µM, hits give high values]"
same,cytotoxicity increase,[11],-21% [at 15.8 µM]
same,"activity change, negative = cytotoxicity",[12],-4% [at 19 µM]
same,"activity, negative = inhibition",[14],0.127% [at 19 µM]
C=Cc1ccc(O)c(OC)c1,Potency,[1],inactive
same,Potency,[2],inactive
same,Potency,[3],inactive
same,Potency,[15],inactive
same,Potency,[5],inactive
same,Potency,[6],inactive
same,Potency,[7],inactive
same,Potency,[8],inactive
same,Potency,[9],inactive
same,Potency,[10],inactive
same,Potency,[19],inactive
same,Potency,[17],inactive
same,Potency,[11],inactive
CCCOC(=O)c1ccc(O)cc1,Potency,[20],inactive
same,Potency,[3],inactive
same,Potency,[4],inactive
same,Potency,[5],inactive
same,Potency,[6],inactive
same,Potency,[7],inactive
same,Potency,[8],inactive
same,Potency,[9],inactive
same,Potency,[10],21.9 µM (active)
same,Potency,[17],inactive
same,Potency,[11],inactive
same,Potency,[12],inactive
same,Potency,[13],inactive
same,Potency,[18],inactive
